Results as given in PubChem BioAssay AID624354 (Sanford-Burnham Center for Chemical Genomics, 2012).
“And” between values parts separate entries of the source, which are not always exact repeats. Equal entries are not always repeated. Screen size: about 360,000 compounds; about 3,800 (1.1%) were called active.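 How the source made its calls: active means compounds causing at least 50% loss of cell viability in the single-dose screen, relative to plate controls; inactive means the rest.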 The list comes from a sample in which actives are over-represented; it also holds similar structures and randomly drawn compounds. Some compounds were tested as several samples or in several runs, with calls that do not always agree.

Test: viability loss with TRAIL in NB7+C8 cells, primary screen, TRAIL sensitizer project, cell-based, ATPlite luminescence (AID 624354)
Conditions: at 10 µM, stronger effect = higher value

SMILES | inhibition (viability loss, TRAIL sensitization)
Cc1cccc(NS(=O)(=O)c2ccc(C)c(C(=O)NCc3cccnc3)c2)c1 | -5.47% (inactive)
CC1(C(=O)NCc2ccco2)Cc2c(-c3ccc4c(c3)OCO4)ccnc2O1 (stereo not given) | 14.9% (inactive)
COc1ccc(OC)c(-n2nnnc2SCC(=O)Nc2cc(C)ccc2OC)c1 | -4.79% (inactive)
Cc1c(Br)c([N+](=O)[O-])nn1CC(=O)N1CCN(Cc2ccccc2)CC1 | -5.96% (inactive)
CC(C)OC(=O)c1ccc(NCc2cc(O)ccc2O)cc1Cl | 78.8% (active)
CCC1Oc2ccccc2N(CC(=O)NCCCN2CCN(CC)CC2)C1=O (stereo not given) | -10.7% (inactive)
COc1ccc(NC(=O)c2ccc(OC)cc2)cc1 | 50.5% (active)
COc1ccc(Br)cc1CN(C)C(=O)C1CC(=O)N(C2CCCC2)C1 (stereo not given) | -13.6% (inactive)
COc1ccc(CN2C(=O)CN=C2Nc2ccc(C)cc2C)cc1 | -15.6% (inactive)
CN(C)S(=O)(=O)c1ccc(N2CCCC2=O)c([N+](=O)[O-])c1 | 4.63% (inactive)
COc1ccc(Cl)cc1NC(=O)CN(C)C(=O)c1cn(-c2ccccc2)nc1-c1cccs1 | 21.4% (inactive)
O=C(NC1=CC(=O)c2ccccc2C1=O)c1ccccc1 | 94.6% (active)
COc1cccc(C(=O)Nc2ccc(N3CCCC3)cc2)c1 | 46.7% (active)
COc1ccccc1C(=O)NCCC(=O)N(C)Cc1cccnc1 | 10.4% (inactive)
COC(=O)[C@@]1(Sc2ccc(C)cc2)CC(=O)N(c2cccc(SC)c2)[C@@H]1c1ccccc1 | 24.6% (inactive)
CCCCCc1c(-c2cccc(Br)c2)ncn1CCc1ccccc1OC | 23.2% (inactive)
COc1cccc(NC(=O)CN(C)CC(=O)c2c(N)n(Cc3ccccc3)c(=O)n(C)c2=O)c1 | -2.67% (inactive)
COc1ccc(COC[C@H](CC(C)C)N2CCN(C(=O)c3cccc(C(F)(F)F)c3)CCC2=O)cc1 | -6.73% (inactive)
Cc1ccnc(N2C(=O)c3ccc([N+](=O)[O-])cc3C2=O)c1 | -23.1% (inactive)
Cc1nc2cc(S(=O)(=O)C(F)(F)F)ccc2s1 | 15.9% (inactive)

SMILES | inhibition (viability loss, TRAIL sensitization)
CCOCCCN(C(=O)Cn1nnc(-c2ccc(OC)c(OC)c2)n1)C(CC)C(=O)NC1CCCC1 (stereo not given) | -5.95% (inactive)
CCOc1ccc(C(C)=O)cc1COC(=O)c1cnc(Cl)c(Cl)c1 | 64.1% (active)
CC[C@H]1CN2CCc3cc(OC)c(OC)cc3[C@@H]2C[C@@H]1C[C@H]1NCCc2cc(OC)c(OC)cc21 | 53.7% (active)
CCn1cc(CNC(=O)c2cc([N+](=O)[O-])c(C)c([N+](=O)[O-])c2)cn1 | 24.5% (inactive)
O=C(NCc1cccnc1)c1ccccc1NC(=O)c1c(F)cccc1F | -13.9% (inactive)
COc1cccc(C(NC(C)=O)c2nc(-c3ccccc3OC)cs2)c1 (stereo not given) | 2.76% (inactive)
CCc1nc2ccc(C(=O)N3CCN(c4cccc(Cl)c4)CC3)cc2nc1CC | 1.3% (inactive)
Cc1ccc(-c2ccc(=O)n(CC(=O)NCCCN3CCCCC3)n2)cc1 | 16% (inactive)
CCCN1C(=O)C(NC(C)=O)c2cc(OC)ccc21 (stereo not given) | -4.35% (inactive)
O=C(CNS(=O)(=O)c1ccc(Br)s1)NCc1ccc2c(c1)OCO2 | 0.95% (inactive)
CC(C)(C)NC(=O)C(CCc1ccccc1)n1c(=O)c(-c2ccccc2)nc2ccccc21 (stereo not given) | -2.69% (inactive)
COCc1cc(=O)[nH]c2cc(NC(=O)C(F)(F)F)c(C)cc12 | 1.06% (inactive)
O=C(COC(=O)c1ccco1)Nc1ccc(Cl)cn1 | -1.44% (inactive)
COc1cccc2c1OCC(C(=O)NCc1ccc(Cl)cc1Cl)=C2 | 12.2% (inactive)
NN=C(NN=Cc1ccccc1)c1ccccc1 | 12.4% (inactive)
Cc1ccc(C2Nc3ccccc3C(=O)N2CCN2CCNC2=O)cc1 (stereo not given) | -20.4% (inactive)
Cc1cc(N=Nc2ccc3ccccc3c2)ccc1O | 55.4% (active)
Nc1nc(NC(=O)/C=C/c2ccccc2)nn1-c1ccccc1 | 15% (inactive)
CSCCC(NS(=O)(=O)c1ccccc1F)C(=O)N1CC=C(c2ccccc2)CC1 (stereo not given) | 15.4% (inactive)
O=[N+]([O-])c1cccc(C=NN=Cc2ccccc2O)c1 | 11% (inactive)

SMILES | inhibition (viability loss, TRAIL sensitization)
COc1ccc(N2c3ccccc3CN(Cc3ccccc3)[C@@H](C)[C@H]2Cc2ccc(-c3ccccc3)cc2)cc1 | -5.86% (inactive)
COc1ccc(-c2nc(-c3ccccc3)no2)c(OC)c1 | 83% (active)
COc1cc(NC(=O)c2cncc(-c3ccc(C#N)cc3)c2)cc(C(=O)Nc2cccc(C(F)(F)F)c2)c1 | 33.4% (inactive) and 56.8% (active)
CC(=O)Nc1c(-c2ccc(C)cc2)nc2ccc(Cl)cn12 | -3.92% (inactive)
CCOc1ccc(Br)cc1S(=O)(=O)Nc1ccc(C(=O)OC(C)C(=O)N(C)c2ccccc2)cc1 (stereo not given) | 9.56% (inactive)
O=C(NCc1ccccc1)C(c1ccc(F)cc1)N1CCN(C(=O)C2CCCO2)CC1 (stereo not given) | 3.33% (inactive)
O=C(CN1CCN(C/C=C/c2ccccc2)CC1)Nc1ccc(F)cc1F | 8.21% (inactive)
CCCc1cc(C(=O)Nc2ccc(C(=O)OC)cc2)cs1 | -5.01% (inactive)
Nc1ccccc1-c1nc2ccncc2[nH]1 | 12.6% (inactive)
COc1ccc(NC(=O)/C(Cl)=C(/Cl)S(=O)Cc2ccc(C)cc2)cn1 (stereo not given) | 95.5% (active)
CCc1nnc(NS(=O)(=O)c2ccc(NC(=O)c3cccc(OC(F)(F)C(F)F)c3)cc2)s1 | -18.2% (inactive)
CC(=O)c1nnn(-c2ccc(Cl)cc2C#N)c1C | 2.75% (inactive)
CCOc1ccc(CCNC(=O)COC(=O)CCS(=O)(=O)c2ccc(C)cc2)cc1OCC | 6.55% (inactive)
O=c1c(-c2ccccc2)cnc2n1CCS2 | -0.958% (inactive)
Fc1ccc(/C=N/Nc2nc(-c3cccnc3)nc3ccccc23)cc1 | 50.2% (active)
CCOC(=O)C1=C(C)OC(N)=C(C#N)C1c1cncc(-c2ccc(F)cc2)c1 (stereo not given) | -2.49% (inactive)
Cc1ccc(C(=O)O/N=C(\N)c2ccccn2)cc1Cl | 74.5% (active)
COCCN(C(=O)CSCc1ccc(C)cc1)c1c(N)n(CC(C)C)c(=O)[nH]c1=O | -0.426% (inactive)
CC(C)CNC(=O)COC(=O)c1ccccc1OCC(=O)Nc1ccc(Br)cc1 | 5.47% (inactive)
CCCCN1Cc2c(nc3cc(-c4ccccc4)[nH]n3c2=O)C1=O | -2.49% (inactive)
